43 sequences from paper PMC10726135, “HNF4α isoforms regulate the circadian balance between carbohydrate and lipid metabolism in the liver” can be followed below.

Whole data set: some 18,000 sequences, median “log2 normalized intensity” near 0.36, cut for the highest 2% near 7.3. This excerpt belongs to a sample that is enriched for the highest values.

The target in this assay is T1, HNF4alpha8 (COS-7 nuclear extract) (Homo sapiens, UniProt P41235-5 1-452).
T1 sequence: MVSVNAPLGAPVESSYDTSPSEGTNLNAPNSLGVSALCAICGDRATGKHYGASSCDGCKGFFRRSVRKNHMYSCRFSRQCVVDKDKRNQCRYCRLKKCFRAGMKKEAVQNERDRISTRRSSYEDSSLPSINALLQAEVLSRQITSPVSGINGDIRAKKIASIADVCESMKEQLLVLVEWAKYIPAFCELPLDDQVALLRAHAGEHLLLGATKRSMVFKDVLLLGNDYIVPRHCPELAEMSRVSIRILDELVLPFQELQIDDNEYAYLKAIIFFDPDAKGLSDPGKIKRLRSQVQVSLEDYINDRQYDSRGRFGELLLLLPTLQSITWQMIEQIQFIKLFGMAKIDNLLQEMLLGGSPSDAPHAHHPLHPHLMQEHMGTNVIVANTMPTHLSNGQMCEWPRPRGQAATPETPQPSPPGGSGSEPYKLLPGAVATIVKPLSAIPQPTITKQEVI
The assay can be described thus: protein-binding microarray; COS-7 nuclear extract on double-stranded Agilent 4x180k PBM; binding buffer, salt, pH and temperature not given in the material; high values mean tight binding. As to conditions: chain copies: 2; label: 3' end of strand 1 on the slide; dsDNA, one strand shown. Put shortly:
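Nuclear extracts of COS-7 cells transiently transfected with a human HNF4α isoform were applied to a custom Agilent SurePrint G3 4x180k array bearing ~44,000 double-stranded ~60-nt test sequences, each in quadruplicate. The bound protein was imaged on an Agilent G2565CA scanner at 2-µm resolution. Binding signal is the normalized, background-corrected gProcessedSignal from Agilent software.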
“GAGGTGGGCCCAGGGTTCTCTGTGACCTTTGCCTAGGGAGATTAGAGTATCGGTCGA”: the binding signal was 7.62 log2 normalized intensity.

As for “AGATAGGACAGTGGTCTTTATGACTTGGGTGCCTAGGGAGATTAGAGTATCGGTCGA”, the binding signal was 1.4 log2 normalized intensity. As to “AGAATGGAGAAAACAACATTCCTTGTGTTTGCCTAGGGAGATTAGAGTATCGGTCGA”, the binding signal was found to be 0.48 log2 normalized intensity.

With “CTTTTTGACCTTGCAGTGGCAAGGCAAAAGGCCTAGGGAGATTAGAGTATCGGTCGA”, the binding signal was found to be 2.28 log2 normalized intensity. As to “CAGATAATTACCTGGACTCTAGAGCCAGACGCCTAGGGAGATTAGAGTATCGGTCGA”, the binding signal came to 1.75 log2 normalized intensity. In the case of “CCGTTAGCCAATATTTGCAAGGCTGTTGGCGCCTAGGGAGATTAGAGTATCGGTCGA”, the binding signal turned out to be -0.823 log2 normalized intensity. As for “CCCTCGACCTTTGCCCTCCATAAGGGGGAGGCCTAGGGAGATTAGAGTATCGGTCGA”, the binding signal was determined as 6.74 log2 normalized intensity. As for “CTTCCCAGCTGCTGGTCAAAGGGCATTACTGCCTAGGGAGATTAGAGTATCGGTCGA”, the binding signal was 5.83 log2 normalized intensity. Take “GTGTGGGACTTTGGTCTGCTGAGTCTCATGGCCTAGGGAGATTAGAGTATCGGTCGA”: the binding signal is 2.52 log2 normalized intensity. The value for “GGCTGATGACCTTTGACTGAGATGGGAGCAGCCTAGGGAGATTAGAGTATCGGTCGA” was 4.58 log2 normalized intensity.

For “AACCTAGCCCCCTTTCCCTTATCTTTGTTAGCCTAGGGAGATTAGAGTATCGGTCGA”, the binding signal turned out to be 2.54 log2 normalized intensity. As for “GATGTTTAGCTATCAGTGTTGACCTCTGGAGCCTAGGGAGATTAGAGTATCGGTCGA”, the binding signal is 6.06 log2 normalized intensity. On to “TCTAGATGGGGTTGAGCAGACTAAAGGACTGCCTAGGGAGATTAGAGTATCGGTCGA”, for which the binding signal amounted to -0.482 log2 normalized intensity. As to “CTTGGCTGTGCTGCCCTTTGCCCTTTGGGAGCCTAGGGAGATTAGAGTATCGGTCGA”, the binding signal is 7.91 log2 normalized intensity. In the case of “GAGCAGCACTTTTGGAGTTTGACCTGGAGCGCCTAGGGAGATTAGAGTATCGGTCGA”, the binding signal was 6.24 log2 normalized intensity.

With “ACAGAAGAAGGAAAAGGCCTGACCTTTGCCGCCTAGGGAGATTAGAGTATCGGTCGA”, the binding signal was 5.58 log2 normalized intensity. With “CTGAGGTTAAAGTCCACATTCTTTAGCATAGCCTAGGGAGATTAGAGTATCGGTCGA”, the binding signal is 6.12 log2 normalized intensity. Take “CAGAGACAATGTGAGCAGGTGTGTGGCATCGCCTAGGGAGATTAGAGTATCGGTCGA”: the binding signal is 0.13 log2 normalized intensity. Take “TTAACCTCTATTGACCTTCTTATTTGGAGAGCCTAGGGAGATTAGAGTATCGGTCGA”: the binding signal was 2.41 log2 normalized intensity. On to “GTCCACACATTCCTAGACCTTTGACCTTTAGCCTAGGGAGATTAGAGTATCGGTCGA”, for which the binding signal was found to be 8.88 log2 normalized intensity. For “GAAACATCCACATGTGGGTCCAAAGAACATGCCTAGGGAGATTAGAGTATCGGTCGA”, the binding signal turned out to be 3.82 log2 normalized intensity.

On to “GGGGAAATGACCTTTGTCCAGCTGTGCCGAGCCTAGGGAGATTAGAGTATCGGTCGA”, for which the binding signal was found to be 7.01 log2 normalized intensity. For “TTGAAGAAATGGTGGACTTTGTAGCTCAAAGCCTAGGGAGATTAGAGTATCGGTCGA”, the binding signal is 4.79 log2 normalized intensity. On to “AAATGTAATCAGCAAGTTTTATATGAAAACGCCTAGGGAGATTAGAGTATCGGTCGA”, for which the binding signal worked out at 0.415 log2 normalized intensity. With “TGCCTGCAGGAGAGAGCAAAGTCCACGCATGCCTAGGGAGATTAGAGTATCGGTCGA”, the binding signal is 6.82 log2 normalized intensity. The value for “TTTTCCTTTGTTGGTTTTGCCCGAGGTCTGGCCTAGGGAGATTAGAGTATCGGTCGA” was 1.89 log2 normalized intensity; that for “AAACTTATCTTGTGACCTTTGACTCATTATGCCTAGGGAGATTAGAGTATCGGTCGA” was 7.16 log2 normalized intensity; that for “AAAGGGACTCATCTCCAAACGAGACTTTGGGCCTAGGGAGATTAGAGTATCGGTCGA” was 2.23 log2 normalized intensity. On to “TCAGTTTCATTGCACTTTGCCCTCTCTTCAGCCTAGGGAGATTAGAGTATCGGTCGA”, for which the binding signal is 7.35 log2 normalized intensity.

As to “TTGGCTCTTATGTCCCTCCTGACCTTTGGAGCCTAGGGAGATTAGAGTATCGGTCGA”, the binding signal was determined as 9.16 log2 normalized intensity. Take “CCCCGCCCGCAGCCCAGTCTTGGCCCCACCGCCTAGGGAGATTAGAGTATCGGTCGA”: the binding signal turned out to be 6.38 log2 normalized intensity. With “TGTTAGCAGAAACCATCTGGCTTGGCCCCCGCCTAGGGAGATTAGAGTATCGGTCGA”, the binding signal came to 4.14 log2 normalized intensity. In the case of “TTACCCTGCAGTGTGACCTTTGCCTTCTTGGCCTAGGGAGATTAGAGTATCGGTCGA”, the binding signal was 8.09 log2 normalized intensity. On to “CCAACAGGTGAAGACATGCTGGTGTGTGATGCCTAGGGAGATTAGAGTATCGGTCGA”, for which the binding signal was found to be 0.875 log2 normalized intensity. Regarding “AAAGAGATTGGACTTTGGCCTGTGAATCCAGCCTAGGGAGATTAGAGTATCGGTCGA”, the binding signal was determined as 9.05 log2 normalized intensity. Turning to “ACATGACCTTTGTCCGTTCCTGCCTGGAGCGCCTAGGGAGATTAGAGTATCGGTCGA”, the binding signal was found to be 5.37 log2 normalized intensity. Regarding “AATACGACCTTTGGACAGGGTGACGTCATTGCCTAGGGAGATTAGAGTATCGGTCGA”, the binding signal amounted to 6.84 log2 normalized intensity. Turning to “AGATACTGAATCTCCCAGTGCTTTGATCTTGCCTAGGGAGATTAGAGTATCGGTCGA”, the binding signal was determined as 1.39 log2 normalized intensity.

Regarding “CCTAAACCTGCAAACCTTTGACCTTTCCATGCCTAGGGAGATTAGAGTATCGGTCGA”, the binding signal turned out to be 6.22 log2 normalized intensity.

As to “AACATGTAAATATGACCTTTGCTTTTCAAGGCCTAGGGAGATTAGAGTATCGGTCGA”, the binding signal was 5.13 log2 normalized intensity. On to “TCACCAGGATGGGCCATGACCTTTACCCCCGCCTAGGGAGATTAGAGTATCGGTCGA”, for which the binding signal turned out to be 10 log2 normalized intensity. To “TTCCCTTGGAATGCCAGATGACCTTTGCCCGCCTAGGGAGATTAGAGTATCGGTCGA” belongs 10.2 log2 normalized intensity; to “CTCATGTGGTCCTAAAATTGACCTTTGATCGCCTAGGGAGATTAGAGTATCGGTCGA”, 11 log2 normalized intensity.
